Data taken from the supplement of paper PMC12632987.
In all, about 1,800 sequences were measured (“median log2 fold change of GCK-ALFA target abundance (FLAG IP / Myc IP barcode read proportion)”: median about 0.14, lowest 2% from about -0.84 on). Only a selection was taken, and the lowest values are over-represented in it overall.

T1: TRAF2, Q12933
T1 chain: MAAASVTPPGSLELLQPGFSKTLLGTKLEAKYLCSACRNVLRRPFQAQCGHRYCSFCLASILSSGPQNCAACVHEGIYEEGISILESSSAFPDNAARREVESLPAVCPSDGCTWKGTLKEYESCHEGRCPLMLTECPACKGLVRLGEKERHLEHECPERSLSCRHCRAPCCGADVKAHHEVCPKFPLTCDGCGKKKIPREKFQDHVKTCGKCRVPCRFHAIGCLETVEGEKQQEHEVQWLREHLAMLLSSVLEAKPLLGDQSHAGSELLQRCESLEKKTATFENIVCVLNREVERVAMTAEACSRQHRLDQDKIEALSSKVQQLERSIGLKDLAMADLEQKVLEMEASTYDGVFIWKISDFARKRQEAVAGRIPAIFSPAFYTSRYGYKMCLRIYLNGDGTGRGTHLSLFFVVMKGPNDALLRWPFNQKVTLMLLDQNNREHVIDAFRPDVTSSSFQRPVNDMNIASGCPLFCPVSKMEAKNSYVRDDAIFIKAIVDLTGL

B1: traf2_out_17_162_1521 (protein)
chain: SPLEAELKALEAELEALKKKLEELKKKLENLDKMSKEELTDLLVEASEARRKALELAERLKRLKPLIGEERAGALIAEAEAIAEELQKIANKIYKKLEEK
B2: traf2_out_17_162_1578 (protein)
chain: EELKKELEELKKKLEELKKKLKEFEKKLPELPKMSYEELTDLLVEVSELKREARELAEKLEELGKKLGEEEIKKLVEEAKEIAEKLQKIANKIYKEIEKK
B3: traf2_out_20_3_2068 (protein)
chain: EELEKELEEALEKALALLKKAAALADPETAAELDALIKELKASKELSVSDRLVAVSAVRRRVLRLAEEAEAAGDAELAAVLNKAADALNRAAQLLYQILQ
B4: traf2_out_15_48_1358 (protein)
chain: STEALRETARKVADLIDATLDEVAKELKALLPKAKPEVKPILEEAIRVASTHRSINDTIALLEEAIKKSDPELAKELQELRDRLLATQKEASKLINETEK
B5: traf2_out_17_162_1493 (protein)
chain: SELEEKKKKLEKELKELKKKLKELEKKLENIEKLSKEELTDLLVEASELKRKARQLAEEYKKLLKKTGDKELEKLIKEAEELAERAQKIANKIYKEIEKK
B6: traf2_out_20_3_2136 (protein)
chain: SELEEELKKELEKAKKLLEKAAALADKETAAKLKALIKRLEASEELSPEDRLVEFSEIRREVLELALAAEAAGKAELAKLLNEAADALNKAMNLLMKIIE
B7: traf2_out_8_15_2548 (protein)
chain: SIKEAAEKDIARLKALSDGDKESLINTLLGMAKGELRLAKIYKEEGRKEEALRTLEYARIYAEAALELAKEIGSPRLEEIKKEVEELEKEIEELRKEIEA
B8: traf2_out_20_3_2212 (protein)
chain: EELRKKVEEELEKIRELLEKAKPRLPEEDYARLKELLERAEEALKEDPSDALVELSELKALLLRLSQEARAAGDEELAALLDEAADAANKAANLVYKILE
B9: traf2_out_20_38_2001 (protein)
chain: SAEEEEEEKLKKIIDVANEAYDEASKEIEELKAAGKSVEEIAEIVRAKVRELLTAAGLEEELEELLADIDRALSSPNALRLFARIRARAVALVKQKELNE
B10: traf2_out_1_27_1004 (protein)
chain: STEEERELLRRANREIGRASPEERVEVIVRALEEALARGLESPEHIAVVLILSLGEEEERRRAIEAAEEVLRAAGVSEEAIERMRRRVESGWARLDKLLA
B11: traf2_out_14_149_1260 (protein)
chain: SATEERRRALREALELFERAAELLAAAIAAGSNDLDVEELRRLLEEAREILSKQGFVLGSLLAIEELLEEAEELTEEDLRRLLELAERAAESLEVLAEML
B12: traf2_out_17_178_1741 (protein)
chain: SKEEILKEISKLADEMIDVSREAAEKLTELAEKEGILTPELRERLDLVARTSNLYAFEEVANELIELSKNKEEIQKLLDETTKKLRELRKKIQEAVEKLK
B13: traf2_out_13_95_1214 (protein)
chain: SAEANAELREVAREYTDRAEAVIDALAAALAPDPEVQPDMDAIRAAFRRNGVRQAIALIRAAAARHPEHKADFDAAAAELEAIRREAGRRFAEILKRDEE
B14: traf2_out_9_108_2593 (protein)
chain: MTKEEILEEKFKKVEELVKEFIEEVDLTEEQKEELEEAIKNAKELYEKGLKETAIILLAIDLARVASKVGEEAVKELLEKLKKIDERAYSAAERMVKLLK
B15: traf2_out_17_162_1623 (protein)
chain: SPEEEELKRYEEELKELEKEKKELEKKAEKIDELSKEELTDLLVEASEARRRARELAERIERKREELNDPRLEELLKRAEEIAEEFQRIANKFYKKLEEK
B16: traf2_out_1_33_1031 (protein)
chain: SAEIERKSMALLRRTTGEMYRLLRETEEKMEKLLEEGKPAEEIEKLAEETRKKIKEIADKAIAELKALGDDLTADILESEKTDILKRLDEIKKEILAKLK
B17: traf2_out_20_38_2038 (protein)
chain: SEEEEEEERLERLVEVANAALDRYEARIAALQAEGKSVAEIAEWAKEEIRRILGEAGLEEEAEELIAQVRTVENRPDALRLIARILARAEALAYQKELQK
B18: traf2_out_11_131_661 (protein)
chain: MDAVAMAKSVAARVDERLALAKTLSPEERTRLARQALDSIEALAEYLTSHVSEMSKEDVEEAVKILRASAKKVLAADPSVAEDVKEVEKALKKLLEAAKA
B19: traf2_out_20_38_2029 (protein)
chain: SEEEEEERRLEELIKVANDSYDKYTKKFEKLVAEGKTVEEIAELAKKEVKEKLTAAGLEEEAKELIEDIDRALSSPNALRLIVRILARADALVHQKKINE

Target: T1, TRAF2, Q12933
Assay: median log2 fold change of GCK-ALFA target abundance (FLAG IP / Myc IP barcode read proportion) (log2 ratio); each designed protein is fused to an ALFA-tag nanobody in HEK293 cells to bring the named protein to FLAG-tagged glucokinase (GCK); Myc marks an untargeted standard; higher = target protein stabilised (more abundant)
Conditions: target protein: 3xFLAG-MCP-GCK-ALFA reporter; HEK293 landing pad (RPLP)
Summary of the method: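 An ALFA-nanobody-fused binder library was recombined into HEK293 landing-pad cells and induced with 2 μg mL^−1 doxycycline. Cells were transfected with a plasmid expressing a FLAG-tagged target and a Myc-tagged standard. After 48 h, lysates underwent anti-FLAG and anti-Myc immunoprecipitation, and circular RNA barcodes were reverse transcribed, amplified and sequenced. Target abundance is the per-binder median log2 ratio of FLAG to Myc barcode read proportions. Barcodes needed ≥10^−7 proportion in both replicates, binders ≥3 barcodes per replicate, and a 10^−6 pseudocount was added; the two replicates were pooled.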

Row | Binder | median log2 fold change
1 | B1 | 0.311
2 | B2 | 0.34
3 | B3 | -0.0614
4 | B4 | 0.33
5 | B5 | 0.47
6 | B6 | 0.345
7 | B7 | 0.203
8 | B8 | -0.0318
9 | B9 | -1.24
10 | B10 | 0.0667
11 | B11 | 0.0539
12 | B12 | -0.0674
13 | B13 | -0.892
14 | B14 | -0.0117
15 | B15 | 0.4
16 | B16 | 0.233
17 | B17 | -1.39
18 | B18 | 0.0951
19 | B19 | -1.3
